Screening results: PubChem BioAssay, National Center for Advancing Translational Sciences (NCATS)
RECQ1 inh-1: inhibitors of human RECQ1 DNA helicase | RECQ1 DNA unwinding, red fluorescence kinetic read | Potency, µM (highest dose often 57.3 µM), without a hit: at the highest dose activity, negative = inhibition, usual class: inhibitors | 240,000 tested, 0.54% active;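 note: plate controls were vehicle for no effect and no enzyme for full effect; nearly all actives have a fitted effect of over 30% in size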
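RECQ1T1 50 nM; forked duplex (20 bp + 30-nt ss tails) 200 nM, ATP 2 mM final; pH 8.0, 2 mM MgCl2, 2.5 ug/ml poly(dI-dC); 15 min compound preincubation; discontinuous kinetic read over 2 h at RT.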
L3MBTL1 inh: inhibitors of human L3MBTL1. 230,000 tested, 0.66% active. Potency, µM (doses to about 57.1 µM), without a hit: top-dose activity, negative = inhibition, actives largely listed as inhibitors. Q9Y468. AlphaScreen L3MBTL1–H3K9me1 peptide binding; note: nearly all actives have a fitted effect of over 60% in size
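Displacement of a biotinylated histone H3(1-15) peptide monomethylated at Lys9 (75 nM) from L3MBTL1 (50 nM) was measured by AlphaScreen after a 30 min room-temperature compound incubation; cefsulodin titration served as intraplate control.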
GoLoco inh red: RGS12 GoLoco-Gai1 interaction inhibition. P63096. Potency, µM (titrated, usually from 61.6 µM), inactives show at the highest dose activity, negative = inhibition, usual class: inhibitors. Gai1:RGS12 GoLoco peptide FP, rhodamine, 10 min. 230,000 tested, 0.44% active; active = well fitted inhibition curve with a large enough effect, not every such curve was filed as active; inactive = no such curve, though single readings can be large or run the other way; note: nearly all actives have a fitted effect of over 30% in size
BLM helicase inh: inhibitors of human Bloom syndrome helicase BLM. P54132. 350,000 tested, 0.2% active. recombinant BLM DNA unwinding, fluorescence dequenching. Potency, µM (highest dose often 56.1 µM), for inactives: at the top dose activity change, negative = inhibition, actives largely listed as inhibitors. AID 2528;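 note: plate controls were vehicle for no effect and no enzyme for full effect; nearly all actives have a fitted effect of over 35% in size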
APEX1 inh: blocks human APE1 abasic DNA cleavage. P27695. recombinant APE1, TAMRA/BHQ-2 abasic DNA cleavage fluorescence. Potency, µM (top dose mostly 65.8 µM), for inactives: at the top dose activity change, negative = inhibition, most hits filed as inhibitors. 350,000 tested, 0.35% active. AID 2517;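 note: plate controls were vehicle for no effect and reference inhibitor for full effect; nearly all actives have a fitted effect of over 55% in size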
Target sequence (P27695 whole entry, looked up): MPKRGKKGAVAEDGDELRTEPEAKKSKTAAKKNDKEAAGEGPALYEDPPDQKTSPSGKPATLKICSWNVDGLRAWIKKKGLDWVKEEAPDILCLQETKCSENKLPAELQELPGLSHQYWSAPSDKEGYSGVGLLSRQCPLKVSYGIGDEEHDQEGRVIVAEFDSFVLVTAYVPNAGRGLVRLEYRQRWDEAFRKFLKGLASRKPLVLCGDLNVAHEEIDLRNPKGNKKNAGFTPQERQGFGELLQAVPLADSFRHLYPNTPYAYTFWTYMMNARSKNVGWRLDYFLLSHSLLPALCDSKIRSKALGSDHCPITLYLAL
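Substrate: short duplex with […] THF abasic site, 5'-TAMRA and 3'-BHQ-2, 50 nM final. APE1 at 0.75 nM, preincubated 15 min RT with compound. Fluorescence increase from first to third read measured activity.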
KDM4E inh: inhibitors of human JMJD2E histone demethylase; JMJD2E catalytic domain, FDH-coupled NADH fluorescence (FDH is formaldehyde dehydrogenase); AID 2147; Potency, µM (doses to about 57.1 µM), without a hit: top-dose activity change, negative = inhibition, usual class: inhibitors; 230,000 tested, 1.6% active; B2RXH2; active = well fitted inhibition curve with a large enough effect, not every such curve was filed as active; inconclusive = small, poorly fitted or top-dose-only effect, or another doubt; inactive = no such curve, though single readings can be large or run the other way;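 note: 0% = wells with enzyme and -100% = buffer wells without enzyme; nearly all actives have a fitted effect of over 50% in size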
RECQ1 inh conf: confirmation of human RECQ1 helicase inhibitors. shares compounds with RECQ1 inh-1. RECQ1 helicase DNA unwinding, fluorescence. Potency, µM (top dose mostly 229 µM), without a hit: top-dose activity change, negative = inhibition, actives largely listed as inhibitors. 610 tested, 28% active. AID 2708; note: nearly all actives have a fitted effect of over 45% in size
ADP FP counter: ADP displacement flagged in RECQ1 inhibitor counter-screen | shares compounds with RECQ1 inh-1 | ADP fluorescence polarization displacement counterscreen | Potency, µM (doses to about 228 µM), without a hit: at the highest dose activity change, negative = inhibition, most hits filed as inhibitors | 530 tested, 27% active | AID 2711; note: nearly all actives have a fitted effect of over 45% in size
RECQ1 inh-2: confirmation of human RECQ1 helicase inhibitors; shares compounds with RECQ1 inh-1; recombinant RECQ1 DNA unwinding, red fluorescence; Potency, µM (doses to about 119 µM), for the others: top-dose activity, negative = inhibition, actives largely listed as inhibitors; 1,100 tested, 15% active; AID 504841; note: nearly all actives have a fitted effect of over 50% in size
Numbers without * were called inactive; i = inactive; ? = inconclusive; / = no result shown; + = active, no number; ! = not confirmed by another sample; [ ] = another dose, or the depositor's remark. Shown is part of a subset that was picked to be rich in hits. Unless noted, calls come from the whole dose curve; as a rule, active = well fitted curve in the direction sought with a large enough effect; inconclusive = small, poorly fitted or top-dose-only effect, or another doubt; inactive = no such curve, though single readings can be large; an effect the other way counts as inactive or inconclusive. Unless noted, % is set by controls: 0 for no effect and ±100 for the full control effect; potency is the fitted concentration of half-maximal effect.

SMILES | RECQ1 inh-1 | L3MBTL1 inh | GoLoco inh red | BLM helicase inh | APEX1 inh | KDM4E inh | RECQ1 inh-2 | others
CC(C)(C)n1ncc2c(=O)n(Cc3cc(F)ccc3Cl)cnc21 | / | / | / | / | 12% | / | /
O=C(Cn1nnc(-c2ccccc2)n1)N/N=C/c1cc([N+](=O)[O-])ccc1O | -10% | ? | 18% | -7% | 1% | -3% | /
CC(=O)NC1=NC(=O)/C(=C/c2cc(C)n(-c3ccc(NC(C)=O)cc3)c2C)S1 | 40µM* | / | 59% | -14% | -2% | ? | -8%
CCOc1ccc(C2C(=O)N(C3CCCCCC3)CC(=O)N2Cc2ccc(C)cc2)cc1OC (stereo not drawn) | / | / | / | -11% | / | / | /
CCN(CC)S(=O)(=O)c1ccc(OC)c(NC(=O)/C=C/c2ccco2)c1 | 25µM* | 0% | 3% | -18% | -10% | -19% | -28%
O=C(O)CC/C(=C\c1ccc(N2CCOCC2)c([N+](=O)[O-])c1)c1nc2ccccc2s1 | i | -14% | 9% | -3% | 14% | -1% | / | RECQ1 inh conf=?;ADP FP counter=?
O=C(Cn1cnc2scc(-c3cccc([N+](=O)[O-])c3)c2c1=O)NCc1ccco1 | 25µM* | / | 11% | -25% | ? | -4% | ?
Cc1nc2ccccc2c(=O)n1-c1cccc(NC(=O)c2cccs2)c1 | / | -5% | / | / | 16% | / | /
COc1ccc2c(c1)c(=O)oc1cc(OCC(=O)N3CCCC(C)C3)ccc12 (stereo not drawn) | i | -5% | 2% | -7% | ? | ? | /
CCOC(=O)c1ccc(N2CCN(c3cccc(Cl)c3)CC2)c(NC(=O)Nc2ccc(Cl)cc2)c1 | / | / | / | -10% | / | / | /
COc1ccc(Cn2c(C(=O)O)c(CNCCc3cc(OC)ccc3OC)c3ccc(C)cc32)cc1 | / | / | / | -6% | / | / | /
Cc1ccc(/C(C#N)=C\c2ccc(N3CCOCC3)o2)cc1 | 32µM* | -9% | -22% | -7% | -2% | 16µM* | ?
O=C(O)c1cc(O)c2c(c1)C(=O)c1cccc(O)c1C2=O | 3.2µM*! | ? | -10% | 35µM*! | 0.32µM* | 28µM* | / | RECQ1 inh conf=126µM*;ADP FP counter=7.9µM*
O=C(c1ccc(Cl)c(S(=O)(=O)N2CCCCCC2)c1)N1CCCCC1 | / | / | / | -3% | 54% | / | /
Cc1ccc(-n2nc3c(=O)n(CC(=O)NCCC(C)C)nc(C)c3c2C)cc1 | / | / | / | -2% | / | / | /
O=C(/C=C/c1ccco1)Nc1sc2c(c1C(=O)O)CCC2 | 35µM* | ? | -19% | 5% | ? | -7% | ?
O=C(Nc1ccc(-c2nc3ccc(NC(=O)c4cccs4)cc3[nH]2)cc1)c1cccs1 | ? | / | 7% | -5% | ? | ? | ?
CCOc1ccc(NC(=O)CSc2ncc3c(n2)-c2ccc(Cl)cc2N(Cc2ccccc2)S3(=O)=O)cc1 | / | / | / | -2% | / | / | /
C/C(=N\N1CCN(c2ccccc2)CC1)c1cccs1 | -6% | / | 0% | -1% | 1% | -3% | /
CCN(CC)C(=O)CSc1nc2ccc(NC(=O)CSc3nccn3C)cc2s1 | 20µM* | ? | 15% | -12% | 0% | 2% | -13% | RECQ1 inh conf=?;ADP FP counter=?
